# Screens from PubChem BioAssay.
# KKLEB tox: CF airway cell cytotoxicity counter-screen. 0.36% of 360,000 active. KKLEB CF airway cells viability, ATPlite luminescence, overnight; stronger effect = lower value; cells stimulated with P. aeruginosa culture filtrate. activity change (cytotoxicity), % at 5 µM. AID 602141;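 active = corrected activity change at or below -50% at 5 µM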
# CF NFkB inh: blocks PAF-induced NF-kB reporter in cystic fibrosis cells | KKLEB NF-kB-GFP reporter, GFP fluorescence overnight | inhibition, % at 5 µM | 0.86% of 360,000 active;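 active = at least 50% inhibition at 5 µM, scaled per plate between neutral and stimulator controls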;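 note: PAF is a Pseudomonas aeruginosa culture filtrate used as stimulus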
# HIF-2a inh: blocks HIF-2a reporter activity | 786-0 RCC cells HIF-2a reporter, luciferase luminescence, overnight | inhibition, % at 18.8 µM | 0.72% of 360,000 active;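 active = inhibition of the luminescence signal of 40% or more relative to plate controls, in a single-dose primary screen at 18.75 µM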
# CHOP inh: inhibitors of CHOP induction in ER stress response | CHO-K1 CHOP-promoter luciferase, tunicamycin-induced, 15-18 h | inhibition, % at 10 µM | 3.8% of 220,000 active | AID 2732;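 active = compounds that reduced the stress-induced luciferase reporter signal by more than about 70% of percent inhibition, limit read from the data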
# Peg3 prom inh: Peg3 promoter activity inhibition; inhibition, % at 20 µM; 1.7% of 360,000 active; AID 588405; HeLa PEG-Prom luciferase reporter, luminescence, overnight;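 active = inhibition of at least 50% at 20 µM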
# TRPM1 prom inh: MITF TRPM1 promoter inhibition in SK-MEL-5 cells | inhibition, % at 12.5 µM | 0.83% of 330,000 active | SK-MEL-5 TRPM1 promoter luciferase, 24 h;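 active = mean inhibition across replicates of 60% or more, whatever share of single replicates reaches that level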
# Hits are given with their value; n = inactive; x = no result shown; ! = not confirmed by another sample. A selection: hits, their analogues and other compounds. The true share with any hit is near 4.3%.
SMILES,KKLEB tox,CF NFkB inh,HIF-2a inh,CHOP inh,Peg3 prom inh,TRPM1 prom inh
CCCCCC(=O)N1C[C@@H](O)[C@H](n2cc(-c3ccc(F)cc3)nn2)C[C@@H]1c1ccccc1,n,n,n,x,n,x
O=c1cc(-c2ccc(Cl)cc2)[nH]c2ccccc12,x,x,x,n,x,x
Cc1ccc(-n2[nH]c(C)c(C=Nc3ccc4[nH]c(=O)[nH]c4c3)c2=O)cc1C,n,n,n,81,n,n
Cn1cc(/C=C/c2cc[n+](C)cc2)c2cc(Cl)ccc21,n,n,n,x,51.3,n
NC(=O)c1c(NC(=O)Cn2cnc([N+](=O)[O-])n2)sc2c1CCCC2,n,n,n,n,n,n
COC(=O)c1cccc(NC(=O)c2ccco2)c1,n,n,n,n,n,n
CSc1nc(-c2ccc(C)cc2)nc(C(Cl)Cl)n1,n,n,n,n,102,77
Cc1ccc(-c2nc(N/N=C/c3cccc([N+](=O)[O-])c3)c3ccccc3n2)cc1,n,n,n,81,n,n
O=C(NC(=S)Nc1cc(C(F)(F)F)ccc1Cl)c1ccccc1,n,n,n,89,n,n
CC(C)Cc1nc(N2CCN(C(=O)c3ccccc3)CC2)c(C#N)c2c1CCC2,n,n,n,80,n,n
CCCCCC1CC(CC(=O)O)C(=O)O1 (stereo unspecified),n,n,n,n,n,n
COc1ccc(-c2cn[nH]c2-c2ccc(OCC(=O)NN)cc2O)cc1,n,n,n,x,n,n
COc1ccc(CN2CCC[C@]3(N[C@H](c4ccc(OC)cc4)[C@@H]4C(=O)N(C)C(=O)[C@@H]43)C2=O)cc1,n,n,n,x,n,x
COc1ccc(CNC(=O)c2ccc3c(c2)NC(=O)C(C)S3)cc1 (stereo unspecified),n,n,n,n,n,n
CN(CC(=O)Nc1ccc(F)cc1)C(=O)CN1C(=O)NC(CCc2ccccc2)C1=O (stereo unspecified),n,n,n,x,n,x
CCOC(=O)CNC(=O)CSc1nc(C(C)C)nc2c1cnn2-c1ccccc1,n,n,n,x,n,x
COc1cccc(NC(=O)c2nc3nc(C)cc(C(F)F)n3n2)c1,n,n,n,n,n,n
O=C(COC(=O)/C=C/c1ccco1)NCCN1C(=O)CSC1=O,n,n,n,x,n,n
FC(F)(F)c1cc(CCN2CCNC[C@@H]2Cc2ccccc2)cc(C(F)(F)F)c1,n,n,n,x,102,81
CC1(C(=O)O)CCN1C(=O)COc1ccc(Cl)cc1 (stereo unspecified),n,n,n,x,n,x
CC(C)CN(C(=O)COC(=O)c1ccc([N+](=O)[O-])s1)c1c(N)n(Cc2ccccc2)c(=O)[nH]c1=O,n,n,n,x,n,60
O=C(CC(SCCO)c1ccc([N+](=O)[O-])cc1)c1ccco1 (stereo unspecified),n,n,n,x,71.9,n
CCN(C(=O)c1ccc(S(=O)(=O)N(C)C)cc1)C(C)C(=O)Nc1ccc(C)cc1 (stereo unspecified),n,n,n,x,n,n
Cc1occc1C(=O)Nc1nnc(-c2cccs2)s1,n,n,n,81,n,n
CN(C)CCNC(=O)c1cccc(-c2cnc3c(NC=O)cc(/C=C/c4ccccc4)cn23)c1,n,n,n,x,97,x
SMILES,KKLEB tox,CF NFkB inh,HIF-2a inh,CHOP inh,Peg3 prom inh,TRPM1 prom inh
CCCCc1ccc(N2C(=NC(=O)C3CCCO3)SC3CS(=O)(=O)CC32)cc1 (stereo unspecified),n,n,n,x,n,n
COc1ccc(-c2csc3ncnc(Cl)c23)cc1,n,n,n,n,n,n
CC(C)(C#CCN1CCCCC1)OCCOC(c1ccccc1)c1ccccc1,n,n,n,77,n,n
CC(C)(C)NC(=O)CSc1nc(-c2ccccc2)c(-c2ccccc2)[nH]1,n,n,n,n,n,n
O=C(Nc1ccccc1)Nc1nnc(CSCc2ccccc2Cl)s1,n,n,n,90,n,n
Cc1ccc2c(c1)NC(=O)CC(c1ccccc1)=N2,n,n,n,n,n,n
COc1ccccc1CNC(=O)c1cc(-c2ccccc2)n(Cc2cc(C)no2)n1,n,n,n,x,n,n
CCn1c(=N)n(CC(=O)c2ccc(Br)s2)c2ccccc21,n,n,n,n,n,n
CCCCCCC1CC(CCC(=O)Nc2ccc([N+](=O)[O-])cc2)C(=O)O1 (stereo unspecified),n,n,n,84,n,n
Cc1nn(CC(=O)NC2(C)CCS(=O)(=O)C2)c(C)c1S(=O)(=O)N(C)C (stereo unspecified),n,n,n,x,n,n
N=c1c2c(-c3ccccc3)c(-c3ccccc3)n(Cc3ccco3)c2ncn1CCCO,n,n,n,n,n,x
CCn1c(=O)n(CC)c2cc(N3CCCC3)c(NC(=O)c3cc(Cl)ccc3OC)cc21,n,n,n,x,n,n
CC1=C([N+](=O)[O-])C(c2cccc(Br)c2)C2=C(N1)c1ccccc1C2=O (stereo unspecified),-56,n,n,n,n,61
O=C(Nc1sc2c(c1C(=O)NC1CC1)CCCCCC2)c1ccco1,n,n,n,96,n,n
NS(=O)(=O)c1ccc(NC(CNS(=O)(=O)c2ccccc2)c2ccccc2)cc1 (stereo unspecified),n,n,n,n,n,n
CC(C)n1nc(C(=O)OCC(=O)c2c[nH]c3ccccc23)c2ccccc2c1=O,n,n,n,81,n,n
O=C(CN1CCCCC1)NC(=O)NC1CCCC1,n,n,n,n,n,n
C=CCc1cccc(/C=N/NC(=O)CNc2cccc3ccccc23)c1O,n,n,n,n,n,n
N#Cc1ccc(-c2ccccc2)nc1SCC(=O)c1cccc(Cl)c1,n,n,n,n,n,n
Cc1cccc(C(=O)OCC(=O)c2csc(N3CCCCC3)n2)c1[N+](=O)[O-],n,n,n,x,n,n
CC1CCC(C(C)C)C(OC(=O)Cn2c(-c3ccccc3)[n+](C)c3ccccc32)C1 (stereo unspecified),-54.3!,55.3!,n,n,65.2,86.6
COc1ccc(OC)c(C2NC(=O)c3sc(=S)n(-c4ccccc4)c3N2)c1 (stereo unspecified),n,n,n,90,n,n
Nc1nc(-c2cccnc2)nn1C(=O)Cc1ccccc1,n,n,n,77.6,n,n
Cn1ccsc1=NC(=O)c1ccc(Cl)c([N+](=O)[O-])c1,n,n,n,x,n,n
CCOC(=O)C1CCCCN1Cc1ccc(OC)c(OC)c1 (stereo unspecified),n,n,n,n,n,n
CCC(=O)Nc1ccc(SC#N)cc1C,n,n,n,n,n,n
